Values joined by “and” are separate entries in the source; they are usually repeats but may differ in a detail not shown here. Equal values may be shown once. Results filed as inconclusive are left out. Where a call stands in place of a potency, no number is given. Active and inactive are the calls of the source. The call rests on the fitted dose curve; in most records, active means well fitted cell-killing curve with a large enough effect; inconclusive means small, poorly fitted or top-dose-only effect; inactive means no such curve, though single readings can be large or run the other way.
Experiment: qHTS of pediatric cancer cell lines to identify multiple opportunities for drug repurposing: Primary screen for LAN-5 cells (AID 1347100)
Settings: LAN-5 neuroblastoma viability, CellTiter-Glo luminescence, 48 h; series mostly up to 46 µM
Outline: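 Cells (500-1,000/well) rested 5 h, then received compounds for 48 h; metabolically active cells were measured by CellTiter-Glo luminescence. Final concentrations spanned up to 46 µM (MIPE, 11-point) or 0.59 nM-46 µM (NPC, 8-point) in primary screens, 11-point in follow-ups.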
Potency means the concentration at half of the fitted maximal effect.

Row | SMILES | Potency
1 | CCCCC1C(=O)N(c2ccccc2)N(c2ccccc2)C1=O | inactive
2 | COC1CCC(N(C(=O)C2CCC(C)CC2)c2cc(C3=CCCCC3)sc2C(=O)O)CC1 (configuration not stated) | inactive
3 | CCc1ccc(C=C2SC(=S)NC2=O)cc1 | inactive
4 | NS(=O)(=O)c1cccc2c1C(=O)c1cccc(O)c1C2=O | 1.05 µM (active)
5 | Cc1nnc(C(C)C)n1C1C[C@H]2CC[C@@H](C1)N2CC[C@H](NC(=O)C1CCC(F)(F)CC1)c1ccccc1 (some centres not stated) | inactive
6 | Cc1nc(N)sc1-c1ccnc(Nc2ccc(N3CCOCC3)cc2)n1 | 0.332 µM (active)
7 | O=C(CCCCCCC(=O)Nc1ccccc1)NO | 1 nM (active) and 1.32 µM (active)
8 | CC(C)NCC(O)COc1cccc2[nH]ccc12 (configuration not stated) | inactive
9 | O=C1NC(=O)C(c2ccccc2)(c2ccccc2)N1 | inactive
10 | CON=C(C(=O)N[C@@H]1C(=O)N2C(C(=O)OCOC(=O)C(C)(C)C)=C(C=Cc3scnc3C)CS[C@H]12)c1csc(N)n1 | inactive
11 | c1cc(-c2sc(-c3ccncc3)c(-c3ccncc3)c2-c2ccncc2)ccn1 | inactive
12 | CN1C[C@H]2c3ccccc3Oc3ccc(Cl)cc3[C@@H]2C1 | inactive
13 | Clc1ccc(C(c2ccc(Cl)cc2)n2cc[n+](CC(OCc3ccc(Cl)cc3Cl)c3ccc(Cl)cc3Cl)c2)cc1 (configuration not stated) | 18.7 µM (active)
14 | OC[C@@H](O)[C@H](O)[C@H](O)[C@@H](O)CO | inactive
15 | C=C1C(=O)[C@@]23C(CC[C@@H]1[C@H]2O)[C@@]12CO[C@]3(O)[C@@H](O)[C@@H]1C(C)(C)CC[C@@H]2O (some centres not stated) | 1.66 µM (active)
16 | CC(C)n1nc(-c2ccc3oc(N)nc3c2)c2c(N)ncnc21 | 18.7 µM (active)
17 | C[C@]12CCC3c4ccc(O)cc4CCC3C1CCC2=O (some centres not stated) | inactive
18 | CCOC1OC(=O)C[C@H]1NC(=O)[C@@H]1CCCN1C(=O)[C@@H](NC(=O)c1ccc(N)c(Cl)c1)C(C)(C)C (some centres not stated) | 0.833 µM (active)
19 | COC(=O)N[C@H](C(=O)N1CCC[C@@H]1c1ncc(-c2ccc(-c3ccc(-c4cnc([C@@H]5CCCN5C(=O)[C@@H](NC(=O)OC)C(C)C)[nH]4)cc3)cc2)[nH]1)C(C)C | 26.4 µM (active)

Row | SMILES | Potency
20 | CC(C)(C)c1cc(C(=O)O)c(NC(=O)Nc2ccc3[nH]ncc3c2)s1 | inactive
21 | CC(C)C(C)C=CC(C)C1CCC2C3=CC=C4CC(O)CCC4(C)C3CCC21C (configuration not stated) | inactive
22 | Clc1ccc(-c2nc3sccn3c2C=NOCc2ccc(Cl)c(Cl)c2)cc1 | inactive
23 | C=C1C(=O)OC(CCCCCCCC)C1C(=O)O (configuration not stated) | inactive
24 | O=C(NCCN1CCOCC1)c1ccc(Cl)cc1 | inactive
25 | Oc1ccc(C2CCN(c3ccnc4ccccc34)CC2)cc1O | 18.7 µM (active)
26 | CC1(C)CCC(CN2CCN(c3ccc(C(=O)NS(=O)(=O)c4ccc(NCC5CCOCC5)c([N+](=O)[O-])c4)c(Oc4cnc5[nH]ccc5c4)c3)CC2)=C(c2ccc(Cl)cc2)C1 | 1.05 µM (active)
27 | NC1CCC(Nc2nc(Nc3ccc(C(=O)N4CCCCC4)cc3)c3ncn(-c4cccc(F)c4)c3n2)CC1 (configuration not stated) | inactive
28 | NC1=N[C@@]2(c3cc(NC(=O)c4ccc(F)cn4)ccc3F)COC[C@@H]2CS1 | 0.132 µM (active)
29 | CCc1ccc(OCc2ccccc2C(=O)Nc2ccc3nc(C)cc(N)c3c2)cc1 | 8.33 µM (active)
30 | COc1ccc2c3c1OC1C[C@@H](O)C=C[C@@]31CCN(C)C2 (some centres not stated) | inactive
31 | O=c1[nH]cnc2c1ncn2[C@H]1CC[C@@H](CO)O1 | inactive
32 | CC#CCn1c(N2CCC[C@@H](N)C2)nc2c1c(=O)n(Cc1nc(C)c3ccccc3n1)c(=O)n2C | inactive
33 | CC(C)(C(=O)NCC(F)(F)C(F)(F)F)C(=O)N[C@@H]1C(=O)Nc2ccccc2-c2ccccc21 | 0.662 µM (active)
34 | CCCCCCCCCCCC1=C(O)C(=O)C=C(O)C1=O | 0.0166 µM (active)
35 | CNC(=O)c1ccccc1Sc1ccc2c(C=Cc3ccccn3)n[nH]c2c1 | 0.743 µM (active)
36 | OC[C@H]1O[C@@H](n2cnc3c2NC=NC[C@@H]3O)C[C@H]1O | inactive
37 | O=C1c2ccccc2-[n+]2ccc3c([nH]c4ccccc43)c21 | 1.66 µM (active)
